# Source: PubChem BioAssay
# Rows were chosen to be rich in hits. Some 19% of all compounds tested hit in one or more screens of this group.
# HT1080-NT tox: qHTS for induction of synthetic lethality in tumor cells producing 2HG: qHTS for the HT-1080-NT fibrosarcoma cell line; HT-1080-NT fibrosarcoma viability, CellTiter-Glo ATP luminescence, 48 h; Potency, µM (highest dose often 46.1 µM), for inactives: top-dose activity, negative = less viability, hits mostly cytotoxic; 1.6% of 360,000 active;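 also: NT is the 2HG producing partner of a matched IDH1 knockdown line; potency is read from the fitted curve at half-maximal effect; 0% = DMSO-treated cells and -100% = media-only wells without cells; nearly all actives have a fitted effect of over 55% in size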
#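 Fibrosarcoma NT cells, 750 per well in 5% FBS RPMI, were exposed to compound for 48 hours. Viability: CellTiter-Glo luminescence.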
# TDP1 cell CPT: qHTS for Inhibitors of human tyrosyl-DNA phosphodiesterase 1 (TDP1): qHTS in cells in presence of CPT | Potency, µM (series often up to 46.2 µM), without a hit: top-dose activity change, negative = growth inhibition, actives largely listed as inhibitors | 12% of 420,000 active | chicken DT40 Tdp1-/-;hTDP1 cells + 20 nM CPT, ATP luminescence, 48 h | AID 686979, 2013; also: potency is read from the fitted curve at half-maximal effect; nearly all actives have a fitted effect of over 55% in size
#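 Chicken DT40 Tdp1-/- cells complemented with human TDP1, 400 cells/well, exposed to compounds plus 20 nM camptothecin for at least 48 h at 37 C; viability read as ATP content by CellTiter-Glo luminescence.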
# HT1080 IDH1KD tx: qHTS for induction of synthetic lethality in tumor cells producing 2HG: qHTS for the HT-1080-IDH1KD cell line; HT-1080 IDH1 knockdown viability, ATP luminescence, 48 h; 2% of 360,000 active; Potency, µM (top dose mostly 46.1 µM), for inactives: at the highest dose activity, negative = toxicity, actives largely listed as cytotoxic;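 also: potency is read from the fitted curve at half-maximal effect; 0% = DMSO wells and -100% = cell-free medium wells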
#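 Luminescent ATP read-out (CellTiter-Glo, 10 min at room temperature) after 48 h compound exposure at 37 °C gave viability of IDH1-knockdown HT-1080 cells. Activity was normalised to DMSO and cell-free wells, then fitted as concentration-response curves.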
# IL-1B inflam inh: qHTS for Inhibitors of Inflammasome Signaling: IL-1-beta AlphaLISA Primary Screen; THP-1 LPS/ATP IL-1B secretion, AlphaLISA, 16 h; stronger effect = lower value; activity change, % at 57.5 µM; 4.7% of 360,000 active; AID 743279, 2014; in the data active = activity change below about -50%; inconclusive = mostly about -30% to -49%
#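 Secreted IL-1B measured by AlphaLISA bead assay after 16 h compound exposure of THP-1 cells; compounds (final up to 57.5 uM) added 1 h before LPS (250 ng/mL) and ATP (1.25 mM) stimulation; lower signal means less secretion.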
# uPA generation: qHTS for Inhibitors of Cell Surface uPA Generation | cell surface uPA generation assay, qHTS | Potency, µM (highest dose often 38.3 µM), for inactives: at the top dose activity change, negative = inhibition, actives largely listed as inhibitors | 0.31% of 330,000 active | AID 540303, 2011; active = well fitted inhibition curve with a large enough effect; inconclusive = small, poorly fitted or top-dose-only effect; inactive = no such curve, though single readings can be large or run the other way; tested in mouse RAW 264.7 cells; also: potency is read from the fitted curve at half-maximal effect; nearly all actives have a fitted effect of over 55% in size
# DT40 TDP1 no CPT: qHTS for Inhibitors of human tyrosyl-DNA phosphodiesterase 1 (TDP1): qHTS in cells in absence of CPT; DT40 Tdp1-/- hTDP1 cells, no CPT, ATP luminescence, 48 h; Potency, µM (highest dose often 46.2 µM), inactives show at the top dose activity change, negative = growth inhibition, most hits filed as inhibitors; 15% of 420,000 active; also: potency is read from the fitted curve at half-maximal effect; nearly all actives have a fitted effect of over 55% in size
#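 DT40 Tdp1-/-;hTDP1 cells, no CPT (DMSO vehicle only), 400 cells/well; compounds pin-transferred; ≥48 hr, 37 °C; CellTiter-Glo 30 min RT dark, luminescence read.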
# Starred values were filed as active, the others as inactive; u = inconclusive; x = not tested or not shown; [ ] = another dose, or the depositor's remark. Unless noted, calls follow the shape of the dose curve; as a rule, active = well fitted curve in the direction sought with a large enough effect; inconclusive = small, poorly fitted or top-dose-only effect, or another doubt; inactive = no such curve, though single readings can be large; an effect the other way counts as inactive or inconclusive. Unless noted, % is scaled to controls: 0 for no effect and ±100 for the full control effect.
SMILES,HT1080-NT tox,TDP1 cell CPT,HT1080 IDH1KD tx,IL-1B inflam inh,uPA generation,DT40 TDP1 no CPT
Cc1cnc(SCc2ccccn2)nc1C1CCCN(Cc2ccsc2)C1 (configuration not stated),x,15µM*,x,x,x,15µM*
COc1cccc(CN(C)C(=O)c2cccc(NC(=O)CC3SC(N4CCCCC4)=NC3=O)c2)c1OC (configuration not stated),1%,u,-6%,-13,-5%,18µM*
COCCCNC1=C(C#N)C(=O)NC2(CCCC2)S1,-6%,1%,-9%,28,x,-6%
O=[N+]([O-])c1ccc(O)c(/C=N/Nc2ncnc3c2cnn3-c2ccccc2)c1,u,3.7µM*,u,202,-24%,3.7µM*
CCOc1ccc2nc(NC(=S)NCc3ccccc3)sc2c1,u,u,4µM*,-4,x,u
COC(=O)c1ccc(CSc2nnc(NC(=O)C3CC(=O)N(c4ccc5c(c4)OCCO5)C3)s2)cc1 (configuration not stated),5%,23µM*,-1%,-14,8%,21µM*
COc1cc(CNCc2ccccn2)ccc1OCc1ccc(Cl)cc1,u,u,u,-57*,8%,u
COCCN(C(=O)c1ccc2c(c1)S(=O)(=O)N=C1CCCCCN12)c1c(N)n(CC(C)C)c(=O)[nH]c1=O,7%,2%,2%,5,16%,20%
CC(C)n1c(N2CCN(C(=O)NCc3ccccc3)CC2)nc2ccccc21,12%,u,13%,-25,2%,23µM*
COC(=O)c1ccc(Nc2ncnc3c2cnn3-c2ccccc2)cc1,x,-2%,x,x,x,-7%
CC(C)(C)OC(=O)NCCCCCNC(=O)c1[nH]cnc1C(=O)Nc1ccc(Cl)cc1,u,u,u,u,6.3µM*,15µM*
CC1(C(=O)NS(=O)(=O)C2CC2)CCCN(C(=O)c2ccccc2C(F)(F)F)C1 (configuration not stated),1%,6.5µM*,10%,-5,x,5.8µM*
CCCc1c(C(=O)N/N=C/C=C/c2ccccc2)nnn1-c1nonc1N,-8%,-19%,-11%,43,x,-25%
Cc1c(O)c2c(c(C(=O)/C=C/c3ccccc3)c1O)OC(C)(C)C=C2,x,u,x,x,x,11µM*
CCC1(C)Cc2ccccc2-c2nc(NCCO)[nH]c(=O)c21 (configuration not stated),-4%,u,-2%,3,-8%,u
Cc1ccc([C@H]2N[C@]3(CCCN(Cc4ccco4)C3=O)[C@H]3C(=O)N(Cc4ccccc4)C(=O)[C@@H]23)cc1,0%,-16%,12%,11,x,u
Cc1noc(C)c1S(=O)(=O)N1CCC(C(=O)N2CCC(C)CC2)CC1,0%,-11%,-2%,-2,-4%,2%
COc1ccc(Cc2nc(C)cc(Cl)n2)cc1[N+](=O)[O-],6%,-16%,2%,11,-3%,-5%
O=c1c2c3c(sc2nc(NCCO)n1Cc1ccco1)CCCCC3,-25%,-64%,u,-7,0%,u
COc1ccc(C(=O)CCC(=O)O)c2ccccc12,x,1%,x,x,x,-10%
CCCc1cc(=O)oc2cc(C)cc(OC(C)C(=O)NCC(O)c3ccccc3)c12 (configuration not stated),-8%,u,-7%,u,5%,-20%
CN1/C(=C\C(=O)COc2ccc3c(c2)OCO3)C(C)(C)c2ccccc21,-22%,8.2µM*,-28%,-78*,1%,8.2µM*
Cn1nc(C(C)(C)C)cc1C(=O)N1CCCCC1c1cc(C(=O)Nc2ccccc2Cl)no1 (configuration not stated),u,21µM*,u,-5,x,21µM*
CC(C)N(C(=O)[C@H]1CC(CC(=O)NCC23CC4CC(CC(C4)C2)C3)C(=O)N2CCc3c([nH]c4ccccc34)[C@]12C)C(C)C (some centres not stated),-4%,13µM*,2%,-55*,15%,23µM*
CCOCCCNc1ncnc2c1nc1n2CCCC1,5%,-8%,10%,9,-3%,1%
SMILES,HT1080-NT tox,TDP1 cell CPT,HT1080 IDH1KD tx,IL-1B inflam inh,uPA generation,DT40 TDP1 no CPT
CCn1c(=O)n(CC2CCC(C(=O)NC(C)C)CC2)c(=O)c2sccc21 (configuration not stated),x,-3%,x,x,x,-4%
O=C1C(Cl)=C(Nc2ccccc2)C(=O)c2ccccc21,2%,2.1µM*,2%,-107*,15%,2.9µM*
Cc1nc(SC(C(=O)c2ccccc2)c2ccccc2)nc2ccccc12 (configuration not stated),-12%,u,-18%,40,3%,u
O=C(CN1C(=O)COc2ccc(S(=O)(=O)N3CCOCC3)cc21)NCc1ccc(F)cc1,x,-15%,x,x,x,-15%
O=C(COC(=O)c1ccc2c(c1[N+](=O)[O-])C(=O)c1ccccc1C2=O)NC1CC1,u,3.7µM*,u,-77*,-10%,u
CCN(CC)c1ccc(NC(=O)CN2CCN(c3ccc(F)cc3)CC2)cc1,-5%,u,0%,-29,3%,u
COc1cc(CCC(=O)Nc2ccc(Br)c(C(F)(F)F)c2)cc(OC)c1OC,-8%,18µM*,u,-18,-1%,21µM*
O=C(Cc1ccccc1)Nc1ccc2[nH]ncc2c1,-15%,-5%,-22%,-58*,-16%,5%
Cc1cc(C(=O)Nc2ccc(Br)cc2)c2ccccc2n1,7%,-2%,13%,18,-2%,-23%
C[C@@H](C(=O)NCC1CC1)[C@H]1C[C@]1(C)[C@H](NC(=O)OCc1ccccc1)c1ccccc1,0%,26µM*,2%,-5,0%,u
CSc1ccc(Cn2c(C)c(C(=O)NCc3ccc4c(c3)OCO4)sc2=O)cc1,-8%,u,-9%,u,x,15µM*
Cc1ccc(NC(=O)c2nc[nH]c2C(=O)NCCCCNC(=O)c2[nH]cnc2C(=O)Nc2ccc(C)cc2)cc1,u,u,23%,-4,15%,8.2µM*
COc1ccccc1NC(=O)Cn1c(C)cc(C)c(C#N)c1=O,x,-5%,x,x,x,11%
CC1=Nc2cccc3cccc(c23)N1,-12%,u,-12%,-11,-4%,23µM*
C[C@H](c1ccccc1)N1C[C@H](COCc2ccccc2)Oc2cc(N3CCC[C@H]3C(N)=O)ccc2S1(=O)=O,-26%,u,u,-8,x,16µM*
O=C(COc1ccccc1C(=O)Nc1ccccc1)Nc1ccc(-c2ccccc2)cc1,x,u,x,x,x,11µM*
